Assay outcomes: PubChem BioAssay, several laboratories
GAA850 FXN act – increases GAA850 frataxin promoter reporter activity; HEK293 lucGAA850 FXN promoter luciferase reporter, 24 h; percent of 10 µM SAHA response; activation, % at 6 µM; 0.56% of 360,000 active; AID 540364;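 active = activation above the average of all compounds screened plus 3 SD, cutoff fixed separately per campaign, cut at about 7.5% in these data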;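 note: 0% = DMSO wells and 100% = 10 µM SAHA wells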
COUP-TFII inh – inhibitors of human COUP-TFII (NR2F2); HEK293T NGFI-A luciferase reporter, luminescence; inhibition, % at 8.6 µM; 0.7% of 370,000 active; AID 686940;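 active = inhibition above a per-plate cutoff, mean inhibition of test wells between control levels plus 3 SD, cut at about 38% in these data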;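 note: cells cotransfected with COUP-TFII expression vector driving the NGFI-A reporter; 0% = median of COUP-TF2 test wells and 100% = reporter-only cells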
Gli-Sufu antag – Gli-Sufu pathway antagonism | Sufu-KO-LIGHT fibroblasts, Gli luciferase reporter luminescence | inhibition, % at 5 µM | 0.74% of 340,000 active | AID 588413;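 active = inhibition above about 55%, limit read from the data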;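 note: 0% = DMSO-treated cells and 100% = wells with medium but no cells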
SMARCA2 activ – activators of SMARCA2 function; AID 652017; MG213 cells, MMTV-luciferase reporter, dexamethasone, overnight; 1% of 370,000 active; activation, % at 9.1 µM; in the data active = activation above about 7.8%;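 note: 0% = vehicle wells and 100% = reference activator wells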
GalR3 antagonist – blocks the human galanin receptor 3 | 0.44% of 360,000 active | HEK293 GalR3-CNG cAMP membrane potential fluorescence; galR3 body fused to GalR1 C-terminus | AID 651719 | inhibition, % at 3 µM | O60755;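 active = inhibition above the screen-wide average plus 3 SD, cut at about 13% in these data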;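 note: forskolin and galanin both at EC90 stimulate the cells; cAMP rise reported by CNG channel membrane potential dye signal; 0% = forskolin plus galanin with DMSO and 100% = forskolin alone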
Target sequence (O60755 1-299 limits assumed): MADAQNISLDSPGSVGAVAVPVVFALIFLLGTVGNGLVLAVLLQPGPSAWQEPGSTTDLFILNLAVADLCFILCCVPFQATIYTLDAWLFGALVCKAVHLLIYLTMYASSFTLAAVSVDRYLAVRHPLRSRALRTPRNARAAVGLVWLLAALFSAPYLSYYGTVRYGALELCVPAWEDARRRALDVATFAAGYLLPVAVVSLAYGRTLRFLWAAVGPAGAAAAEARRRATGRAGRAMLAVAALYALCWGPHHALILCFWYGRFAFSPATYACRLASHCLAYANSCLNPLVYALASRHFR
H9c2 protect – myocardial damage modulation in H9c2 cells | protection from H2O2 cell death, % at 20 µM | H9c2 cardiomyocytes, H2O2 injury protection, ATPLite, 2 h | 0.63% of 360,000 active | AID 588492;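 active = compounds giving at least 50% protection of heart cells from peroxide-induced death in the single-dose screen, raw or plate-pattern-corrected value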;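 note: 0% = DMSO wells with peroxide and 100% = DMSO wells without peroxide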
SMARCA2 act conf – confirmation of SMARCA2 (BRM) function activators; activation, % at 9.1 µM; AID 652260; 30% of 3,500 active; shares compounds with SMARCA2 activ; MG213 cells, MMTV-luciferase with dexamethasone, luminescence, overnight; MG213 cells expressing E1A, Rb sequestered; DMSO wells 0%, reference activator 100%;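 active = activation above its plate's cutoff, the mean activation of tested wells plus 3 SD, cut at about 7.9% in these data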
GAL4-VP16 Luc – GAL4-VP16 reporter activation counter-screen; shares compounds with SMARCA2 activ; HEK293 GAL4-VP16 pG5luc reporter, luciferase luminescence; scaled: DMSO wells 0%, SAHA wells 100%; AID 686939; activation, % at 9.1 µM; 41% of 3,500 active;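 active = activation above the solvent-only control well mean plus 3 SD, averaged across control plates, cut at about 5.2% in these data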
* = called active by the depositor; . = no result shown. Only some compounds are listed: those with a hit (about 3.4% of all), similar ones and a draw of the others.

SMILES	GAA850 FXN act	COUP-TFII inh	Gli-Sufu antag	SMARCA2 activ	GalR3 antagonist	H9c2 protect	SMARCA2 act conf	GAL4-VP16 Luc
Oc1c(Br)cc(Br)cc1C=Nc1ccc2[nH]ncc2c1	-2	18	0	-1	3	35	.	.
CCOC(=O)Cc1c(-c2cccc(Cl)c2)nc2c3ccccc3ccn12	.	15	.	-2	-6	.	.	.
Oc1cccc2ccc(/C=C/c3ccccc3Cl)nc12	-1	-6	5	12*	-6	28	-5	11*
CCOC(=O)N1CCN(C(=O)c2ccc3c(=O)n(Cc4ccc(Cl)cc4)c(=S)[nH]c3c2)CC1	-2	-10	31	8.2*	-3	-12	-4	1
COC(=O)c1cccc(Oc2cccc(C(F)(F)F)c2)n1	2	6	-7	11*	-3	-3	2	2
OC[C@@H]1CN(Cc2ccccc2)C[C@H](n2cnc3c(NC4CC4)ncnc32)O1	1	3	.	-5	-3	3	.	.
NC(=NCc1ccccc1)NC(=O)OCc1ccccc1	.	-20	.	4	.	.	.	.
O=C1OCC2=C1C(c1ccc3c(c1)OCO3)c1cc3c(cc1O2)OCO3 (centres undefined)	-4	1	-16	1	-5	6	.	.
CN(C)C(=O)COc1ccc2ccc(=O)oc2c1	-1	-10	-4	7	-4	2	.	.
CCOC(=O)/C=C1\CC(C(=O)OCC)Oc2c(OC)cccc21 (centres undefined)	0	-7	-8	9.6*	-2	7	-3	1
COc1cccc(C(=O)Nc2ccc3c(C)cc(=O)oc3c2)c1	5	-59	-87	13*	-2	-4	11*	14*
O=C(CNC(=O)c1ccccc1F)NCCc1ccc(Cl)cc1	-1	-3	-15	-1	-5	-5	.	.
COc1ccc(OC)c(CCNC(=O)C(C)n2nc(C)c3c(C)n(-c4ccccc4)nc3c2=O)c1 (centres undefined)	-2	-15	10	-3	-3	2	.	.
CCOc1ccc(-n2c(SCC(=O)Nc3ccc4cn[nH]c4c3)nnc2-c2ccc(C(C)(C)C)cc2)cc1	.	-5	.	-3	.	.	.	.
CCOc1ccc(CCNC(=O)Nc2cccc(OC)c2)cc1OCC	1	11	4	-2	-7	-7	.	.
COc1ccc(-c2cc(-c3nnc(COC(=O)CC4CCCC4)o3)c3ccccc3n2)cc1OC	4	3	-16	-1	0	18	.	.
Clc1ccccc1CSc1cnnc2ccccc12	4	-40	-33	9.0*	-3	16	1	5
NC(=O)c1ccc(N=Cc2ccc([N+](=O)[O-])s2)cc1	4	-12	5	8.9*	-1	-28	-13	5
CCOc1ccccc1N1CCN(C(=O)c2csc(C)c2CC)CC1	1	-9	18	-1	-2	9	.	.
O=C1NC(=O)/C(=C\c2ccc(OCc3cccc(C(=O)O)c3)c(Cl)c2)N1	7	-36	-121	9.0*	-5	0	7	8.4*
Cc1ccc(-n2c(SCC(=O)Nc3ccccc3-c3ccccc3)nnc2-c2cccs2)cc1	.	-8	.	5	.	.	.	.
CCOCCn1c(CN2CCCCC2)nc2c1c(=O)n(C)c(=O)n2C	0	-5	0	8.1*	.	-6	0	0
O=C(Nc1ccc2c(c1)OCCO2)C1c2ccccc2OCC(=O)N1CCc1c[nH]c2ccccc12 (centres undefined)	.	6	.	-2	-4	.	.	.
Clc1cccc(-c2nc3ccc(Cl)cn3c2Cc2ccccc2)c1	.	-27	.	8.2*	-5	-5	1	4
CC(=O)Nc1cc2nc(C)n(Cc3ccc([N+](=O)[O-])cc3)c2nc1C	0	14	6	0	-1	-4	.	.
SMILES	GAA850 FXN act	COUP-TFII inh	Gli-Sufu antag	SMARCA2 activ	GalR3 antagonist	H9c2 protect	SMARCA2 act conf	GAL4-VP16 Luc
O=C(Nc1ccccc1Cl)c1ccc([N+](=O)[O-])o1	1	1	-9	9.0*	-5	-8	18*	3
COc1ccc2c(c1)c1ccccc1n2C	2	-14	5	8.9*	-4	-3	-2	2
Cc1cc(SCC(=O)N2c3ccccc3NC(=O)CC2C)nc2ccccc12 (centres undefined)	-1	0	.	1	-8	6	.	.
COc1ccc(C2NN=C(c3c[nH]c4ccccc34)C2O)cc1 (centres undefined)	0	-6	-20	1	-10	-2	.	.
O=C(c1cc(C2CC2)on1)N(C1CCCCC1)C1CCOCC1	.	17	.	-2	.	.	.	.
O=[N+]([O-])c1ccc2[nH]c(=S)[nH]c2c1	1	-12	2	10*	-8	-3	11*	0
Cc1ccc(-n2c(=O)cc(N3CCC(C)CC3)[nH]c2=O)cc1	-3	-25	-6	8.2*	-5	3	-2	-1
Cc1csc(C(=O)NN)c1N(C)C	3	-25	-1	9.1*	5	2	-1	2
COc1cccc(C(=O)O/N=C(\N)CS(=O)(=O)c2ccccc2)c1	2	-21	-8	12*	-2	4	2	2
Cc1cc(C)cc(OCC(=O)Nc2cccc(-c3nc4ncccc4o3)c2)c1	0	7	-17	8.6*	4	102*	-1	1
O=c1c(-c2ccc(O)cc2)coc2cc(O)cc(O)c12	4	-65	-86	9.0*	2	-7	14*	11*
C=CCn1c(-c2csc(-c3ccc(Cl)cc3)n2)n[nH]c1=S	2	-3	-5	-1	3	-2	.	.
COc1ccc(S(=O)(=O)N2CCCC(C(=O)N3CCN(Cc4ccccc4)CC3)C2)cc1Cl (centres undefined)	1	4	.	-4	-8	-2	.	.
Cc1ccccc1NC(=O)c1ccc([N+](=O)[O-])o1	3	-14	-17	11*	-4	-19	11*	4
CC1CCC(NC(=O)C(C)N2C(=O)C3CCCCC3C2=O)CC1 (centres undefined)	0	-10	-10	9.3*	-5	-3	2	2
Cc1ccc(NC(=O)C2CCCN(c3ncccn3)C2)cc1C (centres undefined)	2	0	17	15*	-9	0	7	7.0*
COC(=O)C1CCN(C(=O)c2oc3c(Cl)cc(C)cc3c2C)CC1	7	-21	-103	9.1*	-6	2	7	11*
